Assay results taken from PubChem BioAssay (NCI).
“And” between values parts separate entries of the source, which are not always exact repeats. Equal entries are not always repeated. The panel holds about 83,000 compounds, 20% with a hit somewhere; the sample as a whole holds those more often.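 Results are percent growth after 48 hours of single-concentration exposure. 100 means growth as in untreated cells, lower positive values show inhibition; negative values down to -100 show cell death.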 The source made the active and inactive calls. How the source made its calls: active means growth percent below 10; inactive means the rest.

Assays:
Assay in all cases: NCI-60 one-dose screen, 48 h (100 = growth as untreated, 0 = no growth, -100 = all killed)
SR leukemia = test system: SR leukemia
RPMI-8226 leukemia = test system: RPMI-8226 leukemia
OVCAR-8 ovarian = test system: OVCAR-8 ovarian
OVCAR-5 ovarian = test system: OVCAR-5 ovarian
OVCAR-4 ovarian = test system: OVCAR-4 ovarian
SK-OV-3 ovarian = test system: SK-OV-3 ovarian
IGROV1 ovarian = test system: IGROV1 ovarian
OVCAR-3 ovarian = test system: OVCAR-3 ovarian
HS 578T breast = test system: HS 578T breast
NCI/ADR-RES ovarian = test system: NCI/ADR-RES ovarian
T-47D breast = test system: T-47D breast
BT-549 breast = test system: BT-549 breast
MDA-MB-435 melanoma = test system: MDA-MB-435 melanoma
SW-620 colon = test system: SW-620 colon
MCF7 breast = test system: MCF7 breast
HCT-116 colon = test system: HCT-116 colon
HCC-2998 colon = test system: HCC-2998 colon
KM12 colon = details: 10 µM unless noted

Measured: growth

COc1ccc(Cn2cc(C(=O)Nc3cccnc3Nc3ccccc3)nn2)cc1
inactive: SR leukemia; 10 µM unless noted 94.9% | RPMI-8226 leukemia; 10 µM unless noted 96.3% | OVCAR-8 ovarian; 10 µM unless noted 101% | OVCAR-5 ovarian; 10 µM unless noted 107% | OVCAR-4 ovarian; 10 µM unless noted 95% | SK-OV-3 ovarian; 10 µM unless noted 112% | IGROV1 ovarian; 10 µM unless noted 102% | OVCAR-3 ovarian; 10 µM unless noted 118% | HS 578T breast; 10 µM unless noted 94.1% | NCI/ADR-RES ovarian; 10 µM unless noted 89.8% | T-47D breast; 10 µM unless noted 91.7% | BT-549 breast; 10 µM unless noted 86.9% | MDA-MB-435 melanoma; 10 µM unless noted 96.5% | SW-620 colon; 10 µM unless noted 112% | MCF7 breast; 10 µM unless noted 91% | HCT-116 colon; 10 µM unless noted 103% | HCC-2998 colon; 10 µM unless noted 88.5% | KM12 colon 97.8%

CC(=O)/C=C/c1ccc(N(C)Cc2ccc(C(C)(C)C)cc2)cc1
inactive: SR leukemia; 10 µM 80.4% | RPMI-8226 leukemia; 10 µM 78.2% | OVCAR-8 ovarian; 10 µM 92.4% | OVCAR-5 ovarian; 10 µM 102% | OVCAR-4 ovarian; 10 µM 85.2% | SK-OV-3 ovarian; 10 µM 98.4% | IGROV1 ovarian; 10 µM 99% | OVCAR-3 ovarian; 10 µM 101% | HS 578T breast; 10 µM 87.1% | NCI/ADR-RES ovarian; 10 µM 86.1% | T-47D breast; 10 µM 62.5% | BT-549 breast; 10 µM 101% | MDA-MB-435 melanoma; 10 µM 88.5% | SW-620 colon; 10 µM 88.5% | MCF7 breast; 10 µM 80.3% | HCT-116 colon; 10 µM 79.9% | HCC-2998 colon; 10 µM 99.6%
active: SR leukemia; 100 µM -29.5% | RPMI-8226 leukemia; 100 µM -49.8% | OVCAR-8 ovarian; 100 µM -54.8% | OVCAR-5 ovarian; 100 µM -72% | OVCAR-4 ovarian; 100 µM -68.9% | SK-OV-3 ovarian; 100 µM -29.8% | IGROV1 ovarian; 100 µM 1.66% | OVCAR-3 ovarian; 100 µM -93.2% | HS 578T breast; 100 µM -33.3% | NCI/ADR-RES ovarian; 100 µM -60.1% | T-47D breast; 100 µM -53.9% | BT-549 breast; 100 µM -90.8% | MDA-MB-435 melanoma; 100 µM -54.3% | SW-620 colon; 100 µM -53.5% | MCF7 breast; 100 µM -22.6% | HCT-116 colon; 100 µM -66.2% | HCC-2998 colon; 100 µM -41.2%

COc1ccc(-c2ccc(-c3ccc(C(=N)N)cn3)o2)cc1Cl
inactive: OVCAR-8 ovarian; 10 µM unless noted 12.3% | OVCAR-5 ovarian; 10 µM unless noted 68.6% | OVCAR-4 ovarian; 10 µM unless noted 38.8% | SK-OV-3 ovarian; 10 µM unless noted 84.8% | IGROV1 ovarian; 10 µM unless noted 68.7% | HS 578T breast; 10 µM unless noted 59.1% | NCI/ADR-RES ovarian; 10 µM unless noted 82.8% | T-47D breast; 10 µM unless noted 31.1% | BT-549 breast; 10 µM unless noted 57.8% | HCC-2998 colon; 10 µM unless noted 67.5% | KM12 colon 16.4%
active: SR leukemia; 10 µM unless noted -28.3% | RPMI-8226 leukemia; 10 µM unless noted -35.5% | OVCAR-3 ovarian; 10 µM unless noted -13.2% | MDA-MB-435 melanoma; 10 µM unless noted -69.4% | SW-620 colon; 10 µM unless noted -50.3% | MCF7 breast; 10 µM unless noted -31.1% | HCT-116 colon; 10 µM unless noted 0.389%

O=C(Nc1ccc2ncsc2c1)c1csc(Nc2ccc3[nH]ncc3c2)n1
active: OVCAR-3 ovarian; 10 µM unless noted 8.38% | MDA-MB-435 melanoma; 10 µM unless noted -27.1%
inactive: SR leukemia; 10 µM unless noted 29.1% | RPMI-8226 leukemia; 10 µM unless noted 13.6% | OVCAR-8 ovarian; 10 µM unless noted 45.7% | OVCAR-5 ovarian; 10 µM unless noted 78.6% | OVCAR-4 ovarian; 10 µM unless noted 74.8% | SK-OV-3 ovarian; 10 µM unless noted 52.9% | IGROV1 ovarian; 10 µM unless noted 59.1% | HS 578T breast; 10 µM unless noted 37.7% | NCI/ADR-RES ovarian; 10 µM unless noted 56.9% | T-47D breast; 10 µM unless noted 36.4% | BT-549 breast; 10 µM unless noted 73.4% | SW-620 colon; 10 µM unless noted 20.9% | MCF7 breast; 10 µM unless noted 21.6% | HCT-116 colon; 10 µM unless noted 47.5% | HCC-2998 colon; 10 µM unless noted 72.5% | KM12 colon 30.9%

CCOC(=O)c1ccc(Nc2ncnc3c2cnn3-c2cccc(F)c2)cc1
inactive: SR leukemia; 10 µM unless noted 94.7% | RPMI-8226 leukemia; 10 µM unless noted 99.5% | OVCAR-8 ovarian; 10 µM unless noted 98.3% | OVCAR-5 ovarian; 10 µM unless noted 97.1% | OVCAR-4 ovarian; 10 µM unless noted 99.7% | SK-OV-3 ovarian; 10 µM unless noted 120% | IGROV1 ovarian; 10 µM unless noted 98.7% | OVCAR-3 ovarian; 10 µM unless noted 112% | HS 578T breast; 10 µM unless noted 95.9% | NCI/ADR-RES ovarian; 10 µM unless noted 103% | T-47D breast; 10 µM unless noted 100% | BT-549 breast; 10 µM unless noted 100% | MDA-MB-435 melanoma; 10 µM unless noted 103% | SW-620 colon; 10 µM unless noted 99.8% | MCF7 breast; 10 µM unless noted 95% | HCT-116 colon; 10 µM unless noted 99.3% | HCC-2998 colon; 10 µM unless noted 104%

COc1ccc(CCNC(=O)COc2cc3c(Nc4ccc(F)c(Cl)c4)ncnc3cc2OC)cc1OC
inactive: SR leukemia; 10 µM unless noted 82.3% | RPMI-8226 leukemia; 10 µM unless noted 90.1% | OVCAR-8 ovarian; 10 µM unless noted 103% | OVCAR-5 ovarian; 10 µM unless noted 65.4% | OVCAR-4 ovarian; 10 µM unless noted 92.4% | SK-OV-3 ovarian; 10 µM unless noted 89.8% | IGROV1 ovarian; 10 µM unless noted 46.3% | OVCAR-3 ovarian; 10 µM unless noted 82.8% | HS 578T breast; 10 µM unless noted 92.4% | NCI/ADR-RES ovarian; 10 µM unless noted 85.6% | T-47D breast; 10 µM unless noted 70% | BT-549 breast; 10 µM unless noted 99.5% | MDA-MB-435 melanoma; 10 µM unless noted 97.2% | SW-620 colon; 10 µM unless noted 101% | MCF7 breast; 10 µM unless noted 91.9% | HCT-116 colon; 10 µM unless noted 107% | HCC-2998 colon; 10 µM unless noted 101%

CN1CCN(CCCN2c3ccccc3Sc3ccc(Cl)cc32)CC1
inactive: SR leukemia; 10 µM unless noted 74.7% | RPMI-8226 leukemia; 10 µM unless noted 76.3% and 92.3% | OVCAR-8 ovarian; 10 µM unless noted 84.8% and 85.4% | OVCAR-5 ovarian; 10 µM unless noted 94.4% | OVCAR-4 ovarian; 10 µM unless noted 68.4% and 81.1% | SK-OV-3 ovarian; 10 µM unless noted 99% | IGROV1 ovarian; 10 µM unless noted 54.5% | OVCAR-3 ovarian; 10 µM unless noted 93.9% and 81.3% | HS 578T breast; 10 µM unless noted 66.8% and 60.3% | NCI/ADR-RES ovarian; 10 µM unless noted 69% and 83.2% | T-47D breast; 10 µM unless noted 63.5% | BT-549 breast; 10 µM unless noted 85.8% and 91.1% | MDA-MB-435 melanoma; 10 µM unless noted 30.3% and 42.4% | SW-620 colon; 10 µM unless noted 83.2% and 94% | MCF7 breast; 10 µM unless noted 37.2% and 63.8% | HCT-116 colon; 10 µM unless noted 57.5% and 70.6% | HCC-2998 colon; 10 µM unless noted 66.8%
